Data from the supplement of paper PMC11732987, “Enantioselective OTUD7B fragment discovery through chemoproteomics screening and high-throughput optimisation” (Communications Chemistry, 2025).

Columns and labels:
Test in all cases: log2 ratio of Biotin-Ahx-Ub-VS probe labelling (fragment/DMSO); higher = less target engagement (more negative = stronger competition), active = hit call of the paper (q ≤ 0.05, log2 ratio ≤ -1)
Settings in all cases: compound concentration: 200 uM; treatment time: 3 h
USP34 = USP34 (UniProt Q70CQ2)
How it was run: (§1)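 Each value is an average log2 ratio of fragment to vehicle, tested by unpaired t-test. The underlying Spectronaut label-free quantities were global-median-normalised, and only proteins with ≥2 unique peptides were included. Triplicate HEK293T lysate samples (495 µg) were exposed to fragment at 200 µM or vehicle for 3 h, then to Biotin-Ahx-Ub-VS at 0.5 µM final for 1 h, before NeutrAvidin enrichment of labelled DUBs, LysC and trypsin digestion, and diaPASEF LC-MS/MS.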

USP36 = biological target: T1, USP36 (UniProt Q9P275)
T1 sequence (whole entry): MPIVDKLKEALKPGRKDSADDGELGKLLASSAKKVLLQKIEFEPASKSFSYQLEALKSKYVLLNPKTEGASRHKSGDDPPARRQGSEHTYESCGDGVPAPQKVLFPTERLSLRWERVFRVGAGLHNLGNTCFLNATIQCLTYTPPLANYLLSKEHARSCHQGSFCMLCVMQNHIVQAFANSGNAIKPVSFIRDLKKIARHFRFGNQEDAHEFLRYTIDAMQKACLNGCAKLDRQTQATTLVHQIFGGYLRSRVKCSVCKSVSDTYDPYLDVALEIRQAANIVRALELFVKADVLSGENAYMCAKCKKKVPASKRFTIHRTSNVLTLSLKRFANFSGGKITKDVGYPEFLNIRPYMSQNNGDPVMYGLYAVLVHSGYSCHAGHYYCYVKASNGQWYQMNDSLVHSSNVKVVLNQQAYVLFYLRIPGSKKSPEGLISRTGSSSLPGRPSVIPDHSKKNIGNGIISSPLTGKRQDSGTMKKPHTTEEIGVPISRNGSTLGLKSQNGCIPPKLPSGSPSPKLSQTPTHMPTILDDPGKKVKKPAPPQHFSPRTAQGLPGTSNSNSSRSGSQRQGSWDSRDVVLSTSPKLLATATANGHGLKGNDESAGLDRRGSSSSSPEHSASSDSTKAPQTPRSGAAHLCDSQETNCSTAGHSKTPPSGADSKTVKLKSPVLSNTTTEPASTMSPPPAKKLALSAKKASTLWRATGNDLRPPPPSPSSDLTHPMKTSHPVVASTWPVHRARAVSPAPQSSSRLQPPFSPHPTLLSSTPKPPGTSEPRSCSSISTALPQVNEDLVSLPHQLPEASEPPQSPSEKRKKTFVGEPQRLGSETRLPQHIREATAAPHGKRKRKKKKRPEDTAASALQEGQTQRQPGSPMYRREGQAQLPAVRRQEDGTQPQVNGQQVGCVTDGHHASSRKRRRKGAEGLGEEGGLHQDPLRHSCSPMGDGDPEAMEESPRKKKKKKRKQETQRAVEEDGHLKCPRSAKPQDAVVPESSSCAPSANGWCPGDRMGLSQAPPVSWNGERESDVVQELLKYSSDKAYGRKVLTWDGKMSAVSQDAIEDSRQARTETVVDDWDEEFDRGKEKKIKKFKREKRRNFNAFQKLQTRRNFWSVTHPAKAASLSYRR
How it was run: as §1

USP38 = biological target: T2, USP38 (UniProt Q8NB14)
T2 sequence (whole entry): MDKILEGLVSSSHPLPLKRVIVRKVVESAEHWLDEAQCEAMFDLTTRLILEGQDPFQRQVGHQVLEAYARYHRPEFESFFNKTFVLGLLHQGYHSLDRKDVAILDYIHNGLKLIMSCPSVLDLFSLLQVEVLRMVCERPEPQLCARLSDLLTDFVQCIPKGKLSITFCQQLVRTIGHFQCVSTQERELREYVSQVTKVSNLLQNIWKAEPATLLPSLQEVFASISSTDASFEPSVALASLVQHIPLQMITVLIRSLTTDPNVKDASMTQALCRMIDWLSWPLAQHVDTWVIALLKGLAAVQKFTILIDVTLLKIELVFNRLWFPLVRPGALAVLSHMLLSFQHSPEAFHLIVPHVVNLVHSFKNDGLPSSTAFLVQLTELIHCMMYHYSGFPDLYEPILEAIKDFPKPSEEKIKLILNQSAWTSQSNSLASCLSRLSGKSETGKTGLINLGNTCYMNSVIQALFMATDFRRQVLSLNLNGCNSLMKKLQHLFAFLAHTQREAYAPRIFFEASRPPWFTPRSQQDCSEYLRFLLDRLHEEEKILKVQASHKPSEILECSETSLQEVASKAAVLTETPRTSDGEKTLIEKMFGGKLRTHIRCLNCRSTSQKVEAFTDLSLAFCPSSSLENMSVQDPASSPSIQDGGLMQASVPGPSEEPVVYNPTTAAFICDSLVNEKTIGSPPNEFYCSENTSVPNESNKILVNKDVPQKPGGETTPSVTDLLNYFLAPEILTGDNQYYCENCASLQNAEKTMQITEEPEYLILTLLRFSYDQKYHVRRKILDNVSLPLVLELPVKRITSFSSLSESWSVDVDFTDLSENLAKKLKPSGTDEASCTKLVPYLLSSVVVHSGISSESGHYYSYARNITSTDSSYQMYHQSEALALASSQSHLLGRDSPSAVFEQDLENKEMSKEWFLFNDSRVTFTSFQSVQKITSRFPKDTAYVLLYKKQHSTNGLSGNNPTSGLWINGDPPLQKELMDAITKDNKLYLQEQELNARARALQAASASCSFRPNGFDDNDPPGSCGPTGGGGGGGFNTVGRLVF
How it was run: as §1

USP39 = biological target: T3, USP39 (UniProt Q53GS9)
T3 sequence (whole entry): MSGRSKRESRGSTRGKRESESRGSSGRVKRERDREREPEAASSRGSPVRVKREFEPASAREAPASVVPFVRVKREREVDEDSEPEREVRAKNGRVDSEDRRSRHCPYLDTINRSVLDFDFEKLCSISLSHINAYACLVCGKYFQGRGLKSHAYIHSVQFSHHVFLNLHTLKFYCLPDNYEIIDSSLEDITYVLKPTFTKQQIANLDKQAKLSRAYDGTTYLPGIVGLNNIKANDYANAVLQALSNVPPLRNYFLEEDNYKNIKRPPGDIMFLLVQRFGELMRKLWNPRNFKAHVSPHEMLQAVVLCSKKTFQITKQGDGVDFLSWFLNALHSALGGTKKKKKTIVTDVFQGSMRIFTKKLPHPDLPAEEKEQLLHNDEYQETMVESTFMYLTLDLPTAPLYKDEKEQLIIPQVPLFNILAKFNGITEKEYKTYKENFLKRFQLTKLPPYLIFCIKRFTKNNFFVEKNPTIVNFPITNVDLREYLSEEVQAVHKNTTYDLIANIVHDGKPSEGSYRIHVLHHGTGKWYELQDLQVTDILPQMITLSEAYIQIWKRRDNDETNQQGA
How it was run: as §1

USP4 = biological target: T4, USP4 (UniProt Q13107)
T4 sequence (whole entry): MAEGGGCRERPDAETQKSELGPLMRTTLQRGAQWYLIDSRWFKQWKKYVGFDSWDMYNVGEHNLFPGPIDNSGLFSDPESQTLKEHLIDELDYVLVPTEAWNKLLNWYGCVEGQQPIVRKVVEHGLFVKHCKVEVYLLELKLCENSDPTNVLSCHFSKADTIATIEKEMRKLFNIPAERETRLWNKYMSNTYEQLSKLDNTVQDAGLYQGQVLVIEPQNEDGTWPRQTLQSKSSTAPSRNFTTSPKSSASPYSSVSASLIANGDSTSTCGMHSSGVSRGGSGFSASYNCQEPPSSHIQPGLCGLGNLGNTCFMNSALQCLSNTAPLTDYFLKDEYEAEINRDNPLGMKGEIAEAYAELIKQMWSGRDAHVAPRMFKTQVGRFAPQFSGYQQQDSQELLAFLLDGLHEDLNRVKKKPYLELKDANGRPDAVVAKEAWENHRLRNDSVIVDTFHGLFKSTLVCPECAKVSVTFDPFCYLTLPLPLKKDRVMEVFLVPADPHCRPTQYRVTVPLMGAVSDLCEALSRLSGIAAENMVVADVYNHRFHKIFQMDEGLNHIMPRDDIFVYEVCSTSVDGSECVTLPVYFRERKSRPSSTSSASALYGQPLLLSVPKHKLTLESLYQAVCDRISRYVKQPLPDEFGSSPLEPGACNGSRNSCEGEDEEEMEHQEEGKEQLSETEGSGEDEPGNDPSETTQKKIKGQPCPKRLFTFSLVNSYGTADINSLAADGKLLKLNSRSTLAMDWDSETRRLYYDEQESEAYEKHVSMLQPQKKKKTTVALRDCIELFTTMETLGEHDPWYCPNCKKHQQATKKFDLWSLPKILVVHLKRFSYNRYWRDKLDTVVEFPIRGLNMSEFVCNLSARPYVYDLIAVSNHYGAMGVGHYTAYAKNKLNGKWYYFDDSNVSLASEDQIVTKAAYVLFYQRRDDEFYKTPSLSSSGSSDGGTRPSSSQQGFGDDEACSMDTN
How it was run: as §1

Measured: log2 ratio of Biotin-Ahx-Ub-VS probe labelling

Chain of USP34 (Q70CQ2 whole entry, the tested form may be a part): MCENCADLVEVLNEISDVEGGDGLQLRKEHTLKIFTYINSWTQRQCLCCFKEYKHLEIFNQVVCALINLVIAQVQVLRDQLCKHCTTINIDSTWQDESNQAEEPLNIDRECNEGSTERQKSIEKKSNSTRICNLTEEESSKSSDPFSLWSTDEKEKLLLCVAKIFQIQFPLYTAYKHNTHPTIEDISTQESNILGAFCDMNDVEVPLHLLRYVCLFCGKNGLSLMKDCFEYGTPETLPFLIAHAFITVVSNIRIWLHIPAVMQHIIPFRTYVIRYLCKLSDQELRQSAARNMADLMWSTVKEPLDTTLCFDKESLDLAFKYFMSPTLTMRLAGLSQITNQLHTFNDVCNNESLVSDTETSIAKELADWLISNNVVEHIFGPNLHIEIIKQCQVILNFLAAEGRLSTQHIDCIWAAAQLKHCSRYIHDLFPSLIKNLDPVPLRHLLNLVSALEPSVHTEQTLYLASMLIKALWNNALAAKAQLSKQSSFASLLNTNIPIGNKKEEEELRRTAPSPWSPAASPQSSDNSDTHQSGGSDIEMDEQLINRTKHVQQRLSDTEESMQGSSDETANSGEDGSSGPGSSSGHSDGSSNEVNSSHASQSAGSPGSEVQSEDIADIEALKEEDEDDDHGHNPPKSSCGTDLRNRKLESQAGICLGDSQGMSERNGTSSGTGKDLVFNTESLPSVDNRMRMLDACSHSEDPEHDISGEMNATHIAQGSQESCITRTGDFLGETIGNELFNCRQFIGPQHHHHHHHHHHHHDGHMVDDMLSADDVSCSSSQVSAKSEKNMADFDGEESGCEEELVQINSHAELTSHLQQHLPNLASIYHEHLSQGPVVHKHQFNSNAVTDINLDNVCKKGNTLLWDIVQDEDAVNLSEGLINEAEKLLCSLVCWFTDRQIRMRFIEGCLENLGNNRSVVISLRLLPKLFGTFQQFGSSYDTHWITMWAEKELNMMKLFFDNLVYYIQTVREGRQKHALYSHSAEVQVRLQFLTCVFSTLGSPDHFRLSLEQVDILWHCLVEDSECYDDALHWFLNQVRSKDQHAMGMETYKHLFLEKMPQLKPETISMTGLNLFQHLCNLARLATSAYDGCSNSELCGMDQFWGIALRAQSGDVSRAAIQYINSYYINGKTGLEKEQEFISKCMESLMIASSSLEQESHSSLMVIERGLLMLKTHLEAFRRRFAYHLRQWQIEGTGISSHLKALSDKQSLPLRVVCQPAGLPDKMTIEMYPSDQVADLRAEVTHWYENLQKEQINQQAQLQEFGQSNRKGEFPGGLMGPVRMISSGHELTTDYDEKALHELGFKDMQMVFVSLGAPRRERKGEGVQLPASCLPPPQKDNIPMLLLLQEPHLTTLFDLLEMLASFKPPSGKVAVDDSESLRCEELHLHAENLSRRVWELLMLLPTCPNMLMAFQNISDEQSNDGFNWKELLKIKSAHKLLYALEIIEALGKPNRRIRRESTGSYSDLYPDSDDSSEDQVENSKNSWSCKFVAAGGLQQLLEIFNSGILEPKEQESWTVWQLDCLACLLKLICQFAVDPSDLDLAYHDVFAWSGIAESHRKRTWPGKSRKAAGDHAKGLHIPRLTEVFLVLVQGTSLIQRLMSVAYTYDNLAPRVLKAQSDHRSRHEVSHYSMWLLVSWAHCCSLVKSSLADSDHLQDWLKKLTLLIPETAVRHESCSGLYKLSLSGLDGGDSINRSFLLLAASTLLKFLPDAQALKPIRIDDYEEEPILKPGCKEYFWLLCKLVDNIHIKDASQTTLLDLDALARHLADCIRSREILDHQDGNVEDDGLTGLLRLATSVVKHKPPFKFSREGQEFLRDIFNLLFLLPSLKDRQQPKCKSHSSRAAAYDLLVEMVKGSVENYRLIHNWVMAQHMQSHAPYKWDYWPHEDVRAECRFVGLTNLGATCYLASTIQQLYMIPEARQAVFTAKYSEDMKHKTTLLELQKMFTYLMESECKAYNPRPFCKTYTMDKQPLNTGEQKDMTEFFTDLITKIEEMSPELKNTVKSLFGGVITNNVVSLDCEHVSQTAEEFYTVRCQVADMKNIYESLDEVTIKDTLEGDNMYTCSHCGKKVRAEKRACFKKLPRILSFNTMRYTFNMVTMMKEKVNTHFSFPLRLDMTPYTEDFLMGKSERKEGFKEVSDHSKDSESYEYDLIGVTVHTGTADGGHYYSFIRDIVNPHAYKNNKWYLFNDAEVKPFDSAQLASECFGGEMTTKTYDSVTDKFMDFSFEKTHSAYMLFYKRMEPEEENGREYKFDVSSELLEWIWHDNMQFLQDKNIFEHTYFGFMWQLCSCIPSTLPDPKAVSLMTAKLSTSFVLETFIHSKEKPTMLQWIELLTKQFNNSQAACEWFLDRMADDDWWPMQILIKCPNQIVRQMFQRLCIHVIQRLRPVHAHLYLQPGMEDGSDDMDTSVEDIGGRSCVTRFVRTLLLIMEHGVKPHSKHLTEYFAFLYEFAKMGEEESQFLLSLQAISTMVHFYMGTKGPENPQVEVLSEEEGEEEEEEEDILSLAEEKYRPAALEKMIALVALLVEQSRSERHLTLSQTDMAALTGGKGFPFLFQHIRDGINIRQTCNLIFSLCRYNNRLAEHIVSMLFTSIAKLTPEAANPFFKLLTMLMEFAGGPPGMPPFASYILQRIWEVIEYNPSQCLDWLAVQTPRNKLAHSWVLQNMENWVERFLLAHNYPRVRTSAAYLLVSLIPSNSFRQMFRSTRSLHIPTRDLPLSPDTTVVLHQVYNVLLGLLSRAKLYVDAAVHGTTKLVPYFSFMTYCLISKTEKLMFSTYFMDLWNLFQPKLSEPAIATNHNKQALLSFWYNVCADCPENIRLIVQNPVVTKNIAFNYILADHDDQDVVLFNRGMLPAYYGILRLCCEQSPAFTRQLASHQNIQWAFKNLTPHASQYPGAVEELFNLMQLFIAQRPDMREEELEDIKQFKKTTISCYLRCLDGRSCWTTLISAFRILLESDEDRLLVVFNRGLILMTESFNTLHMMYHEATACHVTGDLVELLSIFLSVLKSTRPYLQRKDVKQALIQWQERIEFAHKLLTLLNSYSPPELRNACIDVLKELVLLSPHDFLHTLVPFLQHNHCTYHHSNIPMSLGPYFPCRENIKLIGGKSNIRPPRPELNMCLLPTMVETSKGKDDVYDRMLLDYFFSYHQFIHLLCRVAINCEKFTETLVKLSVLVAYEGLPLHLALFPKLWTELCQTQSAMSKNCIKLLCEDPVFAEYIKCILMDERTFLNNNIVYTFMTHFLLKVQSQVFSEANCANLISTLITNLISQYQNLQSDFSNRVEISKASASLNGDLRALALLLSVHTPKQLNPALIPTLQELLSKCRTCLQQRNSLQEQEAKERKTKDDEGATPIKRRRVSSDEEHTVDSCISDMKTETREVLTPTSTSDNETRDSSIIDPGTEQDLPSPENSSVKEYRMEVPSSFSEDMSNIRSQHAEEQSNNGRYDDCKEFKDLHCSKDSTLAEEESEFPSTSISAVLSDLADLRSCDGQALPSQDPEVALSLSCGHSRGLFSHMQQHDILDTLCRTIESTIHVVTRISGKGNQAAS

Cl.O=C(CCl)N1CCC(Cc2nccs2)C1 (stereo not given)
inactive: USP34 0.132 | USP36 -0.0197 | USP38 0.0569 | USP39 0.0712 | USP4 -0.165
